The list is not random: actives were taken first. Their share in the collection is about 2.8%.
POLK inh: DNA polymerase kappa (human) inhibition | Q9UBT6 | purified Pol kappa, fluorescent DNA synthesis assay, 10 min | Potency, µM (doses to about 107 µM), for the others: at the top dose activity, negative = inhibition, actives largely listed as inhibitors | hit rate 0.53% among 400,000; also: potency is read from the fitted curve at half-maximal effect; % is scaled to controls: 0 for no effect and ±100 for the full control effect
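Enzyme at 10 nM met test compounds for 15 min at room temperature. Substrate addition (50 nM final) began the reaction, which was monitored by fluorescence at 0 and 10 min.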
Pol iota inh: DNA polymerase iota (human) inhibition; Q9UNA4; Pol iota fluorescent replication assay, 10 min; Potency, µM (series often up to 115 µM), for inactives: at the highest dose activity, negative = inhibition, actives largely listed as inhibitors; hit rate 1% among 390,000; AID 588590; also: potency is read from the fitted curve at half-maximal effect
Target sequence (Q9UNA4 whole entry, looked up): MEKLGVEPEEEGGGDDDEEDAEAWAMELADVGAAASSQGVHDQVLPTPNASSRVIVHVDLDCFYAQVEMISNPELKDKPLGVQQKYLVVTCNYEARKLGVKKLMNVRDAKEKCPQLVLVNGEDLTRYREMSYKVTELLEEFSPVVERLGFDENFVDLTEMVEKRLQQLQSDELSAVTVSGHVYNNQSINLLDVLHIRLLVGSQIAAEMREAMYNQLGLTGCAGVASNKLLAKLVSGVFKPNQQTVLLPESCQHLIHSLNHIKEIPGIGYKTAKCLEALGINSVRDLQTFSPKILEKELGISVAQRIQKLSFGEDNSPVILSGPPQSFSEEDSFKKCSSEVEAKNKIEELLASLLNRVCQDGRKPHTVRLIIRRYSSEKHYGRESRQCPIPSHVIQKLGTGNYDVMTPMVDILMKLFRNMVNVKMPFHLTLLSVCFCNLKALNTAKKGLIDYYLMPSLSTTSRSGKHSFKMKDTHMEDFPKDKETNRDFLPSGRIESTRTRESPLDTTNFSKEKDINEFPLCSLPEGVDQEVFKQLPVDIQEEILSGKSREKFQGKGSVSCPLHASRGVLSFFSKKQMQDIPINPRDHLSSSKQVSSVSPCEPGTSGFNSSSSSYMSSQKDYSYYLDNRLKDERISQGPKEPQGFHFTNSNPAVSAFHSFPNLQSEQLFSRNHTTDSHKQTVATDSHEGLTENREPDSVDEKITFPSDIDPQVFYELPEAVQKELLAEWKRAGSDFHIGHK
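Fluorescent replication assay read twice, at 0 min and 10 min after adding 50 nM (final) substrate. Enzyme (10 nM) and compounds were first incubated 15 min at room temperature; enzyme-free buffer wells were negative controls.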
POLH inh: DNA polymerase eta (human) inhibition. Q9Y253. recombinant Pol eta, fluorescent DNA replication assay. Potency, µM (series often up to 114 µM), inactives show top-dose activity change, negative = inhibition, usual class: inhibitors. hit rate 1.2% among 390,000. AID 588591; also: potency is read from the fitted curve at half-maximal effect; % is scaled to controls: 0 for no effect and ±100 for the full control effect
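Pol eta at 10 nM preincubated with compounds 15 min at room temperature; reaction started with fluorescent substrate (50 nM final) and read kinetically at 0 and 10 min.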
Pol beta inh: DNA polymerase beta (human) inhibition; P06746; Pol beta primer extension/strand displacement, fluorescence kinetic; Potency, µM (titrated, usually from 114 µM), for the others: at the highest dose activity change, negative = inhibition, hits mostly inhibitors; hit rate 1.3% among 340,000; also: potency is read from the fitted curve at half-maximal effect; % is scaled to controls: 0 for no effect and ±100 for the full control effect
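Enzyme-only controls used 10 nM Pol beta; buffer lacking enzyme served as negative control. Compound preincubated 15 min, then 50 nM substrate added; 0 and 10 min reads at room temperature.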
PI5P4Ka inh: inhibitors of human PI5P4K alpha; P48426; PI5P4Kalpha enzyme, ADP-Glo luminescence, 60 min; stronger effect = lower value; max response, %; hit rate 1.2% among 330,000; active = max response of -50% or lower; inconclusive = between -30% and -50%; inactive = -30% or higher; also: value at the top dose of about 77 µM; % is scaled to controls: 0 for no effect and ±100 for the full control effect
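Reactions run in 0.038 M HEPES pH 7.4, 0.28 mM EGTA, 0.1% CHAPS and 5% DMSO, with PI5P4Kalpha, substrate, compound and 5 microM ATP final, one hour at room temperature. Readout is ADP-Glo luminescence.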
WRN inhibitor: inhibitors of human WRN helicase; Q14191; WRN helicase unwinding, fluorescent forked duplex, kinetic; Potency, µM (top dose mostly 114 µM), for the others: top-dose activity change, negative = inhibition, most hits filed as inhibitors; hit rate 0.46% among 360,000; AID 651768; also: potency is read from the fitted curve at half-maximal effect; % is scaled to controls: 0 for no effect and ±100 for the full control effect; nearly all actives have a fitted effect of over 55% in size
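Screening of the MLSMR collection measured strand separation of a quenched forked DNA duplex (100 nM) by 20 nM WRN with 2 mM ATP, all final. Compounds were preincubated with enzyme 15 min at room temperature.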
* = called active by the depositor; ? = inconclusive; / = no result shown; [ ] = dose if it differs, or a comment. Unless noted, calls follow the shape of the dose curve; as a rule, active = well fitted curve in the direction sought with a large enough effect; inconclusive = small, poorly fitted or top-dose-only effect, or another doubt; inactive = no such curve, though single readings can be large; an effect the other way counts as inactive or inconclusive.

SMILES	POLK inh	Pol iota inh	POLH inh	Pol beta inh	PI5P4Ka inh	WRN inhibitor
Cc1ccc(-c2nc(N3CCOCC3)s[n+]2-c2ccccc2)cc1	-6.4%	-7.2%	-14.1%	50.6%	-69.3*	?
c1ccc2c(c1)OC[C@@H](C1=NCCN1)O2	-7.8%[19.4 µM]	/	/	/	/	/
O=C(Cn1cnc2ccccc2c1=O)NCc1cccs1	-14.3%	78.5%	-13.4%	-0.3%	-1.3	-4.0%
O=C1OC(c2ccc(O)c(S(=O)(=O)O)c2)(c2ccc(O)c(S(=O)(=O)O)c2)c2c(Br)c(Br)c(Br)c(Br)c21	28.2µM*	/	/	/	/	/
CCn1c(=S)sc2c(=O)[nH]c(SCC(=O)Nc3cc(OC)ccc3OC)nc21	-17.4%	?	50.1µM*	-0.4%	-20.8	-3.5%[11.6 µM]
COc1ccc(/C=C2/C(=O)NC(=S)N(C3CC3)C2=O)cc1CN1C(=O)c2ccccc2C1=O	-2.8%	?	?	-28.4%	-88.3*	14.1µM*
O=C(O)c1cc[c]([Hg][Cl])cc1	-4.2%[60.1 µM]	1.78µM*	-11.5%	14.1µM*	-57.7*	-1.8%
O=C1NC(=O)N(c2ccc(Br)cc2)C(=O)/C1=C/c1ccsc1	-17.5%	-13.2%	-10.0%	7.1%	-27.7	1.5%
COC(=O)C(O)C(O)(CCC(C)C)C(=O)OC1C(OC)=CC23CCCN2CCc2cc4c(cc2C13)OCO4 (configuration not stated)	-3.8%[60.1 µM]	/	/	/	/	/
COc1ccc(OC)c(N2C(=O)/C(=C/c3ccco3)C(=O)NC2=S)c1	3.55µM*	?	0.708µM*	?	-86.4*	3.16µM*
CN(C)CCN(C)CCc1ccc(Cl)c(Cl)c1	5.0%[19.4 µM]	/	/	/	/	/
CCOc1cc(/C=C2/C(=O)NC(=O)N(c3ccc(CC)cc3)C2=O)ccc1OC(=O)c1cccs1	-3.2%	-17.7%	44.7µM*	-13.2%	-69.9*	50.1µM*
O=C1NC(=O)N(Cc2ccc(F)cc2)C(=O)/C1=C/c1cccs1	-13.1%	?	?	89.1µM*	-55.8*	39.8µM*
CCC1OC2(C)C(O)C(/C=C/C=C/C=C/c3oc(=O)cc(OC)c3C)OC1(C)C2OC(C)=O (configuration not stated)	14.8%[60.1 µM]	/	/	/	/	/
CC(C)COc1ccc(Cc2c(O)[nH]c(=S)[nH]c2=O)cc1	-2.6%	100.8%	2.7%	10.9%	-52.2*	-24.7%
CC1O[C@@H](O[C@@H]2C(O)C[C@H](O[C@@H]3C(O)C[C@@H](OC4CC[C@@]5(C)C6CC[C@]7(C)C(C8=CC(=O)OC8)CC[C@@]7(O)C6CC[C@@H]5C4)OC3C)OC2C)CC(O)[C@H]1O (some centres not stated)	-6.7%[60.1 µM]	/	/	/	/	/
COc1ccc2c(c1)CCc1c(C(=O)Nc3c(C)nn(Cc4ccccc4C)c3C)noc1-2	-13.2%	43.4%	-15.3%	18.9%	/	/
COc1cccc(N=Nc2c(O)[nH]c(=S)[nH]c2=O)c1	0.0%	?	-9.9%	0.5%	?	-13.5%
Cc1cccc(N2C(=O)NC(=O)/C(=C/c3ccc(N4CCOCC4)cc3)C2=O)c1	-26.7%	102.0%	-3.8%	13.7%	-23.5	?
CN(CCOc1ccc(C=C2C(=O)NC(=O)NC2=O)cc1)c1ccccn1	-0.9%	-35.2%	10.9%	16.4%	?	-6.6%
CN(C)CCNC(=S)Nc1ccccc1Cl	-16.0%	195.3%	-15.4%	-13.6%	-2.4	5.8%
Cc1cc(/C=C2/C(=O)NC(=O)N(Cc3ccco3)C2=O)c(C)n1-c1ccccc1O	-32.5%	44.7µM*	50.1µM*	28.2µM*	?	-10.6%[11.6 µM]
O=C(c1cncc(Br)c1)N1CCN(S(=O)(=O)c2ccc3ccccc3c2)CC1	-6.1%	48.5%	-11.3%	/	1.4	-11.0%
C=CCn1c(O)c(C=NCCCn2ccnc2)c(=O)[nH]c1=O	-2.7%	35.8%	-6.9%	0.316µM*	-1.0	-3.9%
COc1ccc(/C=C2/C(=O)N(c3ccccc3)N=C2C)cc1	-7.6%	?	3.6%	/	2.5	-30.0%
O=C1NC(=O)C(=Cc2ccc(-c3cc(Cl)ccc3[N+](=O)[O-])o2)C(=O)N1	-29.5%	?	?	?	-52.7*	?
O=C(NCc1ccc2c(c1)CCN2C(=O)c1ccccc1)Nc1cccc(C(F)(F)F)c1	-6.1%[60.1 µM]	6.8%	?	-15.3%	/	/
CC1[C@H]2Cc3ccc(O)cc3[C@]1(C)CCN2C (some centres not stated)	-0.5%	-5.0%	-2.1%	/	8.1	0.4%
